Assay results published in PubChem BioAssay (Tox21).
Values joined by “and” are separate entries in the source; they are usually repeats but may differ in a detail not shown here. Identical values can stand only once. Results filed as inconclusive are left out. Where a call stands in place of a potency, no number is given. Where a structure was tested more than once in an assay, its records may differ in their call. Active and inactive are the calls of the source. Unless noted, the call rests on the fitted dose curve; in most records, active means well fitted curve in the direction sought with a large enough effect in the repeat runs; inconclusive means weak or mixed curves; inactive means no such curve, though single readings can be large; an effect the other way counts as inactive or inconclusive.

Columns and labels:
[1] = qHTS assay for small molecule agonists of the p53 signaling pathway (AID 651631; calls by dose curve; further: nearly all actives have a fitted effect of over 15% in size; further: potency means the concentration at half of the fitted maximal effect)
Method in brief: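 Stably transfected HCT-116 cells (beta-lactamase behind p53 response elements) get compounds after a 5 h settling period; 16 h later at 37 °C, FRET substrate is loaded and fluorescence read after 2 h.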

[2] = qHTS assay for small molecules that induce genotoxicity in human embryonic kidney cells expressing luciferase-tagged ATAD5 (AID 651632); further: nearly all actives have a fitted effect of over 15% in size; further: potency means the concentration at half of the fitted maximal effect
Method in brief: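 HEK293T cells carrying a luciferase reporter tagged to ATAD5 were exposed to compound or DMSO vehicle for 16 hr at 37C, 5% CO2. Amplite was added, and after 30 min at room temperature luciferase activity was read as a marker of ATAD5 induction.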

[3] = qHTS assay for small molecule agonists of the p53 signaling pathway - cell viability (AID 651633; calls by dose curve; further: nearly all actives have a fitted effect of over 30% in size; further: potency means the concentration at half of the fitted maximal effect)
Method in brief: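 Viability counter-read: CellTiter-Glo luminescence (30 min, room temperature) in the same p53RE-bla plates. These plates had been exposed to compounds for 16 h at 37 C.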

[4] = qHTS assay for small molecules that induce genotoxicity in human embryonic kidney cells expressing luciferase-tagged ATAD5 - cell viability (AID 651634; calls by dose curve; further: nearly all actives have a fitted effect of over 25% in size; further: potency means the concentration at half of the fitted maximal effect)
Method in brief: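 HEK293T cells expressing luciferase-tagged ATAD5 were exposed to compound or DMSO for 15.5 hr at 37C, 5% CO2. Viability was then read as live-cell protease activity by CellTiter-Fluor fluorescence after 30 min at 37C.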

[5] = qHTS assay for small molecule disruptors of the mitochondrial membrane potential - cell viability (AID 720634; calls by dose curve; further: nearly all actives have a fitted effect of over 20% in size; further: potency means the concentration at half of the fitted maximal effect)
Method in brief: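 HepG2 cells seeded overnight at 37 C, then exposed to compound or DMSO for 1 hr at 37 C, 5% CO2. m-MPI dye added, then CellTiter-Glo for 30 min at room temperature; viability read as ATP luminescence.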

[6] = qHTS assay for small molecule disruptors of the mitochondrial membrane potential (AID 720635); further: potency means the concentration at half of the fitted maximal effect
Method in brief: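 Mitochondrial membrane potential tracked with Mito-MPS dye, red aggregates (ex 540/em 590 nm) against green monomers (ex 490/em 535 nm). Compound treatment 1 hr at 37C, dye 30 min in HepG2.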

[7] = qHTS assay to test for compound auto fluorescence at 590 nm (red) in HepG2 cells (AID 720674)
Method in brief: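 We screened compounds on adherent HepG2 cells, incubating them for an hour at 37 C in 5% CO2 before reading emission at 590 nm under 540 nm excitation; values reflect equivalence to Rose Bengal sodium fluorescence.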

[8] = qHTS assay to test for compound auto fluorescence at 535 nm (green) in HepG2 cells (AID 720675)
[9] = qHTS assay to test for compound auto fluorescence at 460 nm (blue) in HEK293 cells (AID 720678)
Method in brief: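 HEK293 cells (2,000/well, medium with 10% dialyzed FBS) attached 4-5 hr, then exposed to compound overnight at 37C, 5% CO2. Blue fluorescence read at 405/460 nm, with triamterene as reference fluorophore.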

[10] = qHTS assay to test for compound auto fluorescence at 590 nm (red) in HEK293 cells (AID 720679)
Method in brief: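 HEK293 cells (2,000/well, 10% dialyzed FBS) attached 4-5 hr, then dosed with compound or DMSO and incubated overnight at 37C, 5% CO2. Red fluorescence read at 540/590 nm, Rose Bengal sodium as reference fluorophore.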

Row | Compound | Potency [1] | Potency [2] | Potency [3] | Potency [4] | Potency [5] | Potency [6] | outcome [7] | outcome [8] | Potency [9] | outcome [10] | fluorescence, relative to Rose Bengal [7] | fluorescence, % of fluorescein control [8] | fluorescence, % of triamterene [9]
1 | CCCCCCCCCCCCCCCC(=O)OC/C=C(C)/C=C/C=C(C)/C=C/C1=C(C)CCCC1(C)C | inactive | inactive | inactive | inactive | inactive | inactive | inactive | inactive | inactive | inactive |  |  | 
2 | Cc1ccc(C)o1 | inactive | inactive | inactive | inactive | inactive | inactive | inactive | inactive | inactive | inactive |  |  | 
3 | CC(C)CCCC(C)CCO (stereo not given) | inactive | inactive | inactive | inactive | inactive | inactive | inactive | inactive | inactive | inactive |  |  | 
4 | CCCCOC(O)CC (stereo not given) | inactive | inactive | inactive | inactive | inactive | inactive | inactive | inactive | inactive | inactive |  |  | 
5 | CC[C@]12CCCN3CCc4c(n(c5ccccc45)C(=O)C1)[C@@H]32 | 2.54 µM (active) | inactive | inactive | inactive | inactive | inactive |  |  |  |  | -0.674% [at 18.6 µM] (inactive) | 0.0406% [at 18.6 µM] (inactive) | 0.0203% [at 18.6 µM] (inactive)
6 | Cc1cccc(Oc2ccccc2)c1 | inactive | inactive | inactive | inactive | inactive | inactive | inactive | inactive | inactive | inactive |  |  | 
7 | C1CCC2OC2C1 (stereo not given) | inactive | inactive | inactive | inactive | inactive | inactive | inactive | inactive | inactive |  |  |  | 
8 | CNS(=O)(=O)Cc1ccc2[nH]cc(CCN(C)C)c2c1 | inactive | inactive | inactive | inactive | inactive | 29.8 µM (active) |  | inactive | inactive |  |  |  | 
9 | O=c1c2ccccc2nnn1CCl | inactive | inactive | inactive | inactive | inactive | inactive | inactive | inactive | inactive | inactive |  |  | 
10 | CC(CN)CCCN (stereo not given) | inactive | inactive | inactive | inactive | inactive | inactive | inactive | inactive |  | inactive |  |  | 
11 | CC(=O)NCCCS(=O)(=O)O | inactive | inactive | inactive | inactive | inactive | inactive | inactive | inactive | inactive | inactive |  |  | 
12 | O=[N+]([O-])c1cc[n+]([O-])cc1 | inactive | inactive | inactive | inactive | inactive | inactive | inactive | inactive | inactive | inactive |  |  | 
13 | C=CCCCCCC | inactive | inactive | inactive | inactive | inactive | inactive |  | inactive | inactive |  |  |  | 
14 | OCC1CC2CC1C1CCC(CO)C21 (stereo not given) | inactive | inactive | inactive | inactive | inactive | inactive | inactive | inactive | inactive | inactive |  |  | 
15 | CC(=O)OC/C=C/c1ccccc1 | inactive | inactive | inactive | inactive | inactive | inactive | inactive | inactive | inactive | inactive |  |  | 
16 | FC(F)(F)C(F)(F)C(F)(F)C(F)(F)C(F)(F)C(F)(F)CCI | inactive | inactive | inactive | inactive | inactive | inactive | inactive | inactive | inactive | inactive |  |  | 
17 | C=Cc1c(C)c2cc3[nH]c(cc4nc(cc5nc(cc1[nH]2)C(C)=C5CCC(=O)O)C(CCC(=O)O)=C4C)c(C)c3C=C | inactive | inactive | inactive | inactive | inactive | inactive | inactive | inactive |  | inactive |  |  | 
18 | NCCCOCCOCCOCCCN | inactive | inactive | inactive | inactive | inactive | inactive |  | inactive | inactive | inactive |  |  | 
19 | Oc1ccc(Sc2ccc(O)cc2)cc1 | 57.2 µM (active) | inactive | inactive | inactive | inactive | 18.1 µM (active) | inactive | inactive | inactive | inactive |  |  | 
20 | CCN(CC)CCc1nc(-c2ccccc2)no1 | inactive | inactive | inactive | inactive | inactive | inactive |  |  |  |  | 0.351% [at 18.6 µM] (inactive) | 0.0159% [at 18.6 µM] (inactive) | -0.138% [at 18.6 µM] (inactive)
21 | CC(C)=CCCC(C)CC=O (stereo not given) | inactive | inactive | inactive | inactive | inactive |  | inactive | inactive | inactive |  |  |  | 
22 | O=C(c1ccccc1)c1ccc2n1CCC2C(=O)O (stereo not given) | inactive | inactive | inactive | inactive | inactive | inactive | inactive | inactive | inactive |  |  |  | 
23 | COc1ccc(OC)c(OC)c1 | inactive | inactive | inactive | inactive | inactive | inactive | inactive | inactive | inactive | inactive |  |  | 
24 | O=C(CC(=O)c1ccccc1)c1ccccc1 | inactive | 11.7 µM (active) | inactive | inactive | 36.9 µM (active) | 11.7 µM (active) | inactive | inactive | inactive |  |  |  | 

Row | Compound | Potency [1] | Potency [2] | Potency [3] | Potency [4] | Potency [5] | Potency [6] | outcome [7] | outcome [8] | Potency [9] | outcome [10] | fluorescence, relative to Rose Bengal [7] | fluorescence, % of fluorescein control [8] | fluorescence, % of triamterene [9]
25 | Cc1ccc(C(C)c2ccc(C)c(C)c2)cc1C | inactive | inactive | inactive | inactive | inactive | inactive | inactive | inactive |  |  |  |  | 
26 | CCOC(=S)SSC(=S)OCC | inactive | inactive | inactive | inactive | inactive | inactive | inactive | inactive | inactive | inactive |  |  | 
27 | C[C@H](CCC(=O)O)[C@H]1CC[C@H]2[C@@H]3[C@H](O)C[C@@H]4C[C@H](O)CC[C@]4(C)[C@H]3CC[C@]12C | inactive | inactive | inactive | inactive | inactive |  | inactive | inactive | inactive |  |  |  | 
28 | CCOC(=O)CC(=O)c1cc(F)c(Cl)nc1Cl | inactive | inactive | inactive | inactive | inactive | inactive | inactive | inactive | inactive | inactive |  |  | 
29 | O=C1[C@H](CC[C@H](O)c2ccc(F)cc2)[C@@H](c2ccc(O)cc2)N1c1ccc(F)cc1 | inactive | inactive | inactive | inactive | inactive | 23.7 µM (active) | inactive | inactive | inactive | inactive |  |  | 
30 | N#CCc1cccc(C(F)(F)F)c1 | inactive | inactive | inactive | inactive | inactive | inactive | inactive | inactive | inactive |  |  |  | 
31 | CC(=O)OCCc1ccccc1 | inactive | inactive | inactive | inactive | inactive | inactive | inactive | inactive | inactive | inactive |  |  | 
32 | Nc1nc(N)c(-c2ccccc2)s1 | inactive | inactive | inactive | inactive | inactive | inactive | inactive | inactive | inactive | inactive |  |  | 
33 | CC(C)(C)C1CCCCC1O (stereo not given) | inactive | inactive | inactive | inactive | inactive | inactive | inactive | inactive | inactive | inactive |  |  | 
34 | CCCOc1ccc2nc(NC(=O)OC)[nH]c2c1 | 0.298 µM (active) | 1.68 µM (active) | inactive | 0.15 µM (active) | inactive | inactive | inactive | inactive | inactive | inactive |  |  | 
35 | NCc1ccccc1 | inactive | inactive | inactive | inactive | inactive | inactive | inactive | inactive |  | inactive |  |  | 
36 | NC(=S)N/N=C/c1cccnc1 | inactive | inactive | inactive | inactive | inactive | inactive | inactive | inactive | inactive | inactive |  |  | 
37 | CCCC(C)C | inactive | inactive | inactive | inactive | inactive | inactive | inactive | inactive | inactive | inactive |  |  | 
38 | COc1ccccc1OC(=O)Oc1ccccc1OC | inactive | inactive | inactive | inactive | inactive | inactive | inactive | inactive |  | inactive |  |  | 
39 | CC(C)(C)C(=O)OCOP(=O)(COCCn1cnc2c(N)ncnc21)OCOC(=O)C(C)(C)C | inactive | inactive | inactive | inactive | inactive |  | inactive | inactive | inactive | inactive |  |  | 
40 | CCCCCCCCCCCCCCC1CO1 (stereo not given) | inactive | inactive | inactive | inactive |  |  | inactive | inactive | inactive | inactive |  |  | 
41 | O=C(/C=C/c1ccc(O)c(O)c1)O[C@@H]1C[C@](O)(C(=O)O)C[C@@H](O)[C@H]1O | inactive | inactive | inactive | inactive | inactive |  | inactive | inactive | inactive | inactive |  |  | 
42 | c1ccc(CNCc2ccccc2)cc1 | inactive | inactive | inactive | inactive | inactive |  | inactive | inactive |  | inactive |  |  | 
43 | CC(C)CC=O | inactive | inactive | inactive | inactive | inactive |  | inactive | inactive | inactive | inactive |  |  | 
44 | Cc1ncsc1CCO | inactive | inactive | inactive | inactive | inactive |  |  | inactive |  | inactive |  |  | 
45 | CCCCCCCCCO | inactive | inactive | inactive | inactive | inactive |  | inactive | inactive | inactive | inactive |  |  | 
46 | Nc1nc(N)c2nc(CNc3ccc(C(=O)N[C@@H](CCC(=O)O)C(=O)O)cc3)cnc2n1 | inactive and 57.1 nM (active) | inactive | inactive and 45.3 nM (active) | inactive | inactive |  | inactive | inactive |  | inactive |  |  | 
47 | CC(=O)Nc1ccc(/C=N/NC(N)=S)cc1 | inactive | inactive | inactive | inactive | inactive |  | inactive | inactive | inactive | inactive |  |  | 
